Source: the supplement of paper PMC11006884
The full data set covers some 6,500 targets. This sample favours those with a hit. About 2% of all pairs of compound and target were hits.

The targets below were run with COC(=O)C#Cc1ccccc1 [methyl 3-phenylpropiolate] (assay: log2 ratio of iodoacetamide-alkyne labeling of the cysteine site, DMSO over compound (competition); higher = stronger covalent engagement of the cysteine by the compound, active = 1 or more). Details: 500 µM; treatment time 1 h; system: HEK293T cell lysate.
In short: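 The log2 competition ratio per cysteine is defined as mean reporter intensity in control channels over mean reporter intensity in compound channels. Lysate from HEK293T cells (2 mg/mL) received electrophile (500 µM) or vehicle for 1 h at ambient temperature, followed by iodoacetamide alkyne for 1 h. Samples were clicked to sCIP-TMT reagents, pooled, trypsin-digested overnight at 37 °C, streptavidin-enriched, acid-eluted and run on Orbitrap Eclipse LC-MS/MS with FAIMS, with quantification in FragPipe. Three replicates with duplicate channels were used, and any cysteine quantified in only one replicate was excluded.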

UniProt P49902, sequence (P49902 whole entry): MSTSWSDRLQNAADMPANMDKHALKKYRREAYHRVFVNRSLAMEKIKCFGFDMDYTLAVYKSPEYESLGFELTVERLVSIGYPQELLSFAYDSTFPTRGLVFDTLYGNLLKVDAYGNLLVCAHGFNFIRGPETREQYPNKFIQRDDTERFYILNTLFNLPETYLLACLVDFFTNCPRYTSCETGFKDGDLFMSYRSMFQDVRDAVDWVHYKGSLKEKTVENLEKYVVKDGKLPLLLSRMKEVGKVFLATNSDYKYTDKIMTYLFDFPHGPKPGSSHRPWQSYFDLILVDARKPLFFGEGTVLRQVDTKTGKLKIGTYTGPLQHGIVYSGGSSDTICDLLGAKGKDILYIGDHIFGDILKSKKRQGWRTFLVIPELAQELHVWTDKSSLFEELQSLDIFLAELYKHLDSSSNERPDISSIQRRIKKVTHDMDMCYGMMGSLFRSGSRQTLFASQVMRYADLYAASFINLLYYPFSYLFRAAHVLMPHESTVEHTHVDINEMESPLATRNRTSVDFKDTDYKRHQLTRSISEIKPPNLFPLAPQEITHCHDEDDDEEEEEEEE
UniProt P49792, sequence (P49792 whole entry, looked up): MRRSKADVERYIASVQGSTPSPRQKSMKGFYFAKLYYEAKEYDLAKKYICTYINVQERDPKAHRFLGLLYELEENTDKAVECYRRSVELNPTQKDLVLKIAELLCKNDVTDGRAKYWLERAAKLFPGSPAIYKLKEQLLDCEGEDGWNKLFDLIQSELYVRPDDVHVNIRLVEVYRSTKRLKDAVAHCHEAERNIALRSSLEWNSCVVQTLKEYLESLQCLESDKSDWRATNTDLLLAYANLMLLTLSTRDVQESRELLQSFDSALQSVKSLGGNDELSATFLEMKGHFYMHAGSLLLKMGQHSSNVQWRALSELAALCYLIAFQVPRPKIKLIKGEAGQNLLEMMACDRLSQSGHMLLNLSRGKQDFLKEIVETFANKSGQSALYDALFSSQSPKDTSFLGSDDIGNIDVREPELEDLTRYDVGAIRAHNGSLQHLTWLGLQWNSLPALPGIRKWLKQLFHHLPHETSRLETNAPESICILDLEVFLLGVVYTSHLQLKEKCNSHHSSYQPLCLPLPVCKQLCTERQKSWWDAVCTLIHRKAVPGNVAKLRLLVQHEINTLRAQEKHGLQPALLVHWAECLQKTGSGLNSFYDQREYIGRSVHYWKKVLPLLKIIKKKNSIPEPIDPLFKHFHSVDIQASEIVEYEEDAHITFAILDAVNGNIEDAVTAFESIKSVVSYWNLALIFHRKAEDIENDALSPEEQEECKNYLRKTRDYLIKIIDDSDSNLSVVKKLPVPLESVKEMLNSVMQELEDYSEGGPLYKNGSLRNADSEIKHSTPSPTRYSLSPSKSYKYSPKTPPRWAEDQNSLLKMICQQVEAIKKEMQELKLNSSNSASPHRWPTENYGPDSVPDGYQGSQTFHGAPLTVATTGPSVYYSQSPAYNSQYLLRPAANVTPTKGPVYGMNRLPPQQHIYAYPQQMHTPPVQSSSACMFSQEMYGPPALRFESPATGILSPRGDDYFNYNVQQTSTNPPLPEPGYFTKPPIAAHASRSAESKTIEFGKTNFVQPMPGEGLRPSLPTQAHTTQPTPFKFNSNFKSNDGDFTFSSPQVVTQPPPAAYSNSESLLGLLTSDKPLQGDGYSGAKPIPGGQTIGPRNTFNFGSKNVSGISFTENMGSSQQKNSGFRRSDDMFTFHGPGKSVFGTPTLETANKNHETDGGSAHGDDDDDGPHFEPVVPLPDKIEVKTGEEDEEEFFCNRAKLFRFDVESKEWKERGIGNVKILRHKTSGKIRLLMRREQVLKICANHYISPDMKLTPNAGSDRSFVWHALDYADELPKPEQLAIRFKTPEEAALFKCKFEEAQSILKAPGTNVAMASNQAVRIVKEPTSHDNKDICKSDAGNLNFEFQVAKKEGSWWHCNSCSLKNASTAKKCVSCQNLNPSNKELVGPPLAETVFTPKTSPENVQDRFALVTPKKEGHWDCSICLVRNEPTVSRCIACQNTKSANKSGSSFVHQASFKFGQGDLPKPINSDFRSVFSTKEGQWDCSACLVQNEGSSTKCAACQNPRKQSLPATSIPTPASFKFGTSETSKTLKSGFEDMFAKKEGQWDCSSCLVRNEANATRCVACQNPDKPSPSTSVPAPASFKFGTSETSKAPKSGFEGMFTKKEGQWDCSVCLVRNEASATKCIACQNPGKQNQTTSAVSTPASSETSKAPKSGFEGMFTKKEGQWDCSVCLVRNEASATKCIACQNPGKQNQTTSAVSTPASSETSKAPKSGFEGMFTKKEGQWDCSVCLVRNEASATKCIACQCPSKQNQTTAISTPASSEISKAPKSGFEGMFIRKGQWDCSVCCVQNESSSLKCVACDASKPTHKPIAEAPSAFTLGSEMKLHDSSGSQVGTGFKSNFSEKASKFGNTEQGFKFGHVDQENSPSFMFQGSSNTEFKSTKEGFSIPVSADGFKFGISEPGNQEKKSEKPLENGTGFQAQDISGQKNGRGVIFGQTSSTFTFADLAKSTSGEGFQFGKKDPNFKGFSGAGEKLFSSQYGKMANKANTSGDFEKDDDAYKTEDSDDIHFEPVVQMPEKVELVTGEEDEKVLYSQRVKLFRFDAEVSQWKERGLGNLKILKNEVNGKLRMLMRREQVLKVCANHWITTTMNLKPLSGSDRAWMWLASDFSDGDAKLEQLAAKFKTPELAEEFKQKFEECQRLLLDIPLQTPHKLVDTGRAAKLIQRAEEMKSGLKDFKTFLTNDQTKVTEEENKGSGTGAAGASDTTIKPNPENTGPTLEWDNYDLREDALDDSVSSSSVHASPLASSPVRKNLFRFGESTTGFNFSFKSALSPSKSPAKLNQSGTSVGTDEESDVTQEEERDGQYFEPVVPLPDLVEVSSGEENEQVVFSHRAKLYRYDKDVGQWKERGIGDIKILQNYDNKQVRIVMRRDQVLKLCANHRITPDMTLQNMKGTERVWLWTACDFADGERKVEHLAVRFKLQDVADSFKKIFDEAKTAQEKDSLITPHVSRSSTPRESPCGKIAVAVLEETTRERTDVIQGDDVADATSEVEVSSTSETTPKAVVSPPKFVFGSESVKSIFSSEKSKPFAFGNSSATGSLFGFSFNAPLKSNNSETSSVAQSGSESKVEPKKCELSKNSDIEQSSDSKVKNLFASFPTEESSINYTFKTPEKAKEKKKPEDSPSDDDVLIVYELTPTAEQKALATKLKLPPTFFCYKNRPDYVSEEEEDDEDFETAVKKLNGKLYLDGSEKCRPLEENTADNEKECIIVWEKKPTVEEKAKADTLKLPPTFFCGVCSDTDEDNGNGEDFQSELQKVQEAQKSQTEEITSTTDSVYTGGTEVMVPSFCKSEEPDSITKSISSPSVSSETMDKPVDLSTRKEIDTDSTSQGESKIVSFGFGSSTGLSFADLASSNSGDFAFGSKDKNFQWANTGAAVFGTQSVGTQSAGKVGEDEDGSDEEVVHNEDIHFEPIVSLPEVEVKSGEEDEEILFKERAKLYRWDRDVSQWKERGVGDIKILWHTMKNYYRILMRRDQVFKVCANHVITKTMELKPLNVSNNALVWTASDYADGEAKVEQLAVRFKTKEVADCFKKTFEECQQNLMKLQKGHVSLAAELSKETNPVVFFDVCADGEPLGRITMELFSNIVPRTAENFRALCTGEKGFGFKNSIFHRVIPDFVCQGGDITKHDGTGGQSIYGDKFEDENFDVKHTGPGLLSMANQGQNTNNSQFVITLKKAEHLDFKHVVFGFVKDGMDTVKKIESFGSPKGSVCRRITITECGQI
UniProt P20700, sequence (P20700 whole entry, looked up): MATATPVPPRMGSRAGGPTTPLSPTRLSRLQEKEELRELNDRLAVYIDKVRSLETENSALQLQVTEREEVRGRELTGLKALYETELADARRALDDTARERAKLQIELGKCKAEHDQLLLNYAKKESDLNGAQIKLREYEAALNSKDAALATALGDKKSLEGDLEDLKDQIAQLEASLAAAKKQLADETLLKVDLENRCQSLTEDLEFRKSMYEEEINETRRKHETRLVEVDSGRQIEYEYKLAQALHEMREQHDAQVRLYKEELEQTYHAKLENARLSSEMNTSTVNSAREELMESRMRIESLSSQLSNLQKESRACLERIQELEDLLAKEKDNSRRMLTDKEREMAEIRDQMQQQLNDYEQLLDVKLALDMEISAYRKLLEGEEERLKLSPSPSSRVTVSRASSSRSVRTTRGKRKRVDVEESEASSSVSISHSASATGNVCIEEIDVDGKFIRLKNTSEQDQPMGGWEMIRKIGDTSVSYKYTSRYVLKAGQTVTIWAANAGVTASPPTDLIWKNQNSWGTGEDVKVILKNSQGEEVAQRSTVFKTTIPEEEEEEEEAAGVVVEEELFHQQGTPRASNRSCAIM
UniProt P18754, sequence (P18754 whole entry, looked up): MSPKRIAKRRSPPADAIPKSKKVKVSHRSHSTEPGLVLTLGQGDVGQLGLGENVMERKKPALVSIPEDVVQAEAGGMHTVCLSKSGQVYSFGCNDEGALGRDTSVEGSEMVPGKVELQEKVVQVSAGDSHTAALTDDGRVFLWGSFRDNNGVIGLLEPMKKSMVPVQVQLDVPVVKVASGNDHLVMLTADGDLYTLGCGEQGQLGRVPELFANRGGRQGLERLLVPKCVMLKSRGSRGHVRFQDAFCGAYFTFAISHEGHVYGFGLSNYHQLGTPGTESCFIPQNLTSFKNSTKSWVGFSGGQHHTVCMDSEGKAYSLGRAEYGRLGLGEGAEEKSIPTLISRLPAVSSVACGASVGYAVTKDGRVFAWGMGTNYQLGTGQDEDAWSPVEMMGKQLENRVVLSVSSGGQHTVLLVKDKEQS
UniProt P07737, sequence (P07737 whole entry, looked up): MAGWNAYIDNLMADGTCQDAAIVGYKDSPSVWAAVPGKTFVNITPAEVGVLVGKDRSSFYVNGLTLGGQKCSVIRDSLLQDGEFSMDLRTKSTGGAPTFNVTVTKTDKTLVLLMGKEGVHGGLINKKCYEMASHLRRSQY

log2 ratio of iodoacetamide-alkyne labeling, inactive:
RANBP2 C1335 (UniProt P49792) 0.226, IARS C433 (UniProt P41252) -0.0103, NT5C2 C181 (UniProt P49902) 0.0722, FASN C1548 (UniProt P49327) -0.00359, LMNB1 C198 (UniProt P20700) 0.109, ATIC C363 (UniProt P31939) 0.3, GMPS C137 (UniProt P49915) 0.217, FLNA C478 (UniProt P21333) 0.00171, JUP C90 (UniProt P14923) 0.305, PFN1 C17 (UniProt P07737) -0.417, SEPHS1 C31 (UniProt P49903) 0.175, SMC2 C326 (UniProt O95347) 0.547, LDHB C294 (UniProt P07195) -0.0731, RCC1 C93 (UniProt P18754) 0.14

log2 ratio of iodoacetamide-alkyne labeling, active:
HSPD1 C442 (UniProt P10809) 1.2, DSP C3 (UniProt P15924) 1.14
